Source: paper PMC4336329 (PLoS ONE, 2015)
Among all 310,000 compounds or so, about 14,000 (4.5%) showed an effect of 50% or more. Effects have a minus sign here. What follows is part of a selection rich in strong results, with near analogues and random picks from the rest.

biological target: human ether-à-go-go-related gene (hERG) potassium channel (human, UniProt Q12809); test: primary screen, population patch clamp on CHO cells stably expressing hERG; higher = less effect of the substance
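Also: peak tail current of the secondary pulse compared with the same well before compound.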

Chain of human ether-à-go-go-related gene (hERG) potassium channel (Q12809 whole entry, looked up): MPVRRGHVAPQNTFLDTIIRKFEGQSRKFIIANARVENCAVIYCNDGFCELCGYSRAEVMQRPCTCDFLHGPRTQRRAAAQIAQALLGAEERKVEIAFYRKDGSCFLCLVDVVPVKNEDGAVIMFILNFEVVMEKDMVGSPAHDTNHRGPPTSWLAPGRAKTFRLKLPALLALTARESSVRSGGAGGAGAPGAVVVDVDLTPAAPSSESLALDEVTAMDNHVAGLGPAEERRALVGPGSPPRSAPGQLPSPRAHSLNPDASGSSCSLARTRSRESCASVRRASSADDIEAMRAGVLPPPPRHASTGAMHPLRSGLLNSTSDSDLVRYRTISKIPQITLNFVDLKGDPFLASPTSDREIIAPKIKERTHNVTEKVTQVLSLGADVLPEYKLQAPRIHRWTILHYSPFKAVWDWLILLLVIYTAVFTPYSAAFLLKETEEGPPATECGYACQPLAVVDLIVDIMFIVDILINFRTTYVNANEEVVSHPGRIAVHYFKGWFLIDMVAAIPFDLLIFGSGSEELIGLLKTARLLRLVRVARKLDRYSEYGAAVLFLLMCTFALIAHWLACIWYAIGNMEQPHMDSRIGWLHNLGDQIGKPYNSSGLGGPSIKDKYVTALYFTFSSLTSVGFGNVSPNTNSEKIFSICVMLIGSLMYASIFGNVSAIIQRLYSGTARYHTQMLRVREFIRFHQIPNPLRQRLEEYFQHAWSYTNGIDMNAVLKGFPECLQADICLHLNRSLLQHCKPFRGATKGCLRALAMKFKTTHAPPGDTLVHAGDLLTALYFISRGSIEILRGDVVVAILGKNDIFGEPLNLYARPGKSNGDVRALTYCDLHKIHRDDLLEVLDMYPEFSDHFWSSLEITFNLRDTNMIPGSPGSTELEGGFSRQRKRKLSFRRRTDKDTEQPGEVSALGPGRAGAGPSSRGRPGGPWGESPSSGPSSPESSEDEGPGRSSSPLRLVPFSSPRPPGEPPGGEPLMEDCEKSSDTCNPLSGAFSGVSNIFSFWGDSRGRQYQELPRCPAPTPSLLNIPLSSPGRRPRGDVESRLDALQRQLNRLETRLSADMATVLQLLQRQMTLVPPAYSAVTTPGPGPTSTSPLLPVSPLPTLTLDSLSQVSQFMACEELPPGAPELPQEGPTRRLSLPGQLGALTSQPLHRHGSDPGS

| SMILES | hERG current change (%, negative = inhibition) at 10uM [%] |
| --- | --- |
| O=C(NC1CCCCC1)C1COc2ccccc2O1 (centres unmarked) | -7.19 |
| O=[N+]([O-])c1ccc(S(=O)(=O)CC(CN2CCOCC2)N2CCOCC2)cc1 (centres unmarked) | -1.68 |
| C/C(CC(=O)N1CCCC1)=N\NC(=O)c1cc2ccccc2cc1O | 4.98 |
| NC(=O)C1CCN(/C=C2\C(=O)NC(=O)N(Cc3ccco3)C2=O)CC1 | 6.74 |
| O=C(Oc1c(CN2CCOCC2)cc(Cl)c2cccnc12)c1cccs1 | -21.9 |
| COc1ccc(CCNC(=O)C(=O)NCC2CCCN2S(=O)(=O)c2cccs2)cc1 (centres unmarked) | -32.9 |
| Cc1ccc(CSCc2ccc(C(=O)NC3CCCC3)o2)cc1 | -18.2 |
| Cc1nc2ccccc2c(=O)n1/N=C/c1ccccc1Cl | 12.8 |
| O=C(O)c1cc(-c2ccccc2)nc(-c2ccccc2)c1 | 22.5 |
| CN1CCN(NC(=O)c2cc(S(=O)(=O)Nc3ccc(Cl)cc3)ccc2Cl)CC1.Cl | 5.84 |
| COc1ccc(/C=C/CN2CCC(n3nccc3NC(=O)C3CCCC3)CC2)cc1 | -88.6 |
| COc1ccc(-c2cc(C(=O)N3CCN(Cc4ccc5c(c4)OCO5)CC3)on2)cc1OC | 2.8 |
| COc1cc(/C=C/C(=O)Nc2cc(S(=O)(=O)N3CCOCC3)ccc2N2CCCC2)cc(OC)c1OC | 24 |
| CC(=O)Nc1ccc(S(=O)(=O)N(C)c2ccccc2)cc1 | 0.318 |
| Cc1cccc(OCC(=O)N2CCN(C(=O)c3cccs3)CC2)c1 | -7.23 |
| CC(C)(C)c1nc(CN2CCCCC2)cc(CN2CCCCC2)c1O | -24.2 |
| COc1ccccc1NC(=O)Cn1cnc2c1c(=O)n(C)c(=O)n2C | 17.9 |
| COc1ccc(C(=O)NC(Cc2c[nH]c3ccccc23)C(=O)O)cc1 (centres unmarked) | 12.4 |
| Cc1cc(N2CCN(c3ccccc3)CC2)n2ncnc2n1 | -31.2 |

| SMILES | hERG current change (%, negative = inhibition) at 10uM [%] |
| --- | --- |
| CN(Cc1ccc2ccccc2c1)C(=O)c1ccc(C(F)(F)F)cc1 | 26.1 |
| CCOc1cccc(CN2CCC(n3nccc3NC(=O)C3CCCC3)CC2)c1 | -55.3 |
| CN(CC(=O)N1CCc2[nH]c3ccc(F)cc3c2C1)CC1OCCO1 | 5.81 |
| O=C(c1ccccc1)c1cc([N+](=O)[O-])ccc1N1CCOCC1 | -30.7 |
| O=S(=O)(c1ccccc1OC(F)(F)F)N1CCN(c2ccnc3cc(Cl)ccc23)CC1 | -18.4 |
| Cc1ccc(S(=O)(=O)NC2CCCC2)cc1C | -9.68 |
| Cc1ccc(C)c(NC(=O)c2ccc3nccnc3c2)c1 | 2.6 |
| COc1ccc(C(CCNC(C)c2ccccc2)c2ccc(F)cc2)cc1 (centres unmarked) | -54.6 |
| CCCC(=O)NC(c1ccc(Cl)cc1Cl)c1ccc2cccnc2c1O (centres unmarked) | 0.094 |
| COc1ccc(CN(C)CC(=O)c2c(N)n(Cc3ccccc3)c(=O)n(C)c2=O)c(OC)c1 | -66.1 |
| Cc1ccc(NC(=O)C[n+]2cc(-c3ccccc3)n3c2CCC3)c(C)c1.[Cl-] | -9.62 |
| Cc1ccc2oc(=O)c3cc(C(=O)NCCCN4CC(C)CC(C)C4)sc3c2c1 (centres unmarked) | -49.2 |
| Cc1cccc(NC(=O)c2cc3ccccc3o2)c1 | -19.8 |
| COc1cc(CN2CCC(n3nccc3NC(=O)CCCc3ccccc3)CC2)ccc1F | -66.5 |
| CC(C)(C)NC(=O)CCC1COc2ccccc2O1 (centres unmarked) | -4.27 |
| Cc1cccn2cc(-c3cccc(S(=O)(=O)N4CCOCC4)c3)nc12 | 0.676 |
| CCOC(=O)COn1c2c(c3c4no[n+]([O-])c4ccc31)CCCC2 | 3.89 |
| O=c1[nH]c2ccc(Br)cc2c(-c2ccccc2)c1CN1CCOCC1 | -65.7 |
| Cc1c(CNC(=O)C2CC2)c(-n2cccc2)n(Cc2ccccc2)c1C | 27.1 |

| SMILES | hERG current change (%, negative = inhibition) at 10uM [%] |
| --- | --- |
| COc1cccc(-c2nn(-c3ccc(C)cc3)cc2C(=O)NCC2CCCO2)c1 (centres unmarked) | -62.2 |
| O=C1CCN(CCc2ccccc2)CCN1CCO | -4.16 |
| COc1ccc(-c2nn(-c3ccccc3)cc2/C=N/NC(=O)c2ccc(Br)o2)cc1 | -0.138 |
| S=c1[nH]nc(-c2ccc(Cl)cc2Cl)n1-c1ccc2c(c1)OCCO2 | 6.46 |
| Cc1nc2ncnn2c(Nc2ccc3c(c2)OCCO3)c1C | 0.223 |
| Cc1cc(N2CCN(S(=O)(=O)c3ccc(Cl)cc3)CC2)c2ccccc2n1 | -77.8 |
| CCOC(=O)/C(=C\c1c[nH]c2ccccc12)NC(C)=O | 0.157 |
| CC(C)c1cccc(C(C)C)c1NC(=O)COC(=O)[C@H](C)NC(N)=O | 16.8 |
| CC1=NN(Cc2cc(C(C)(C)C)c(O)c(C(C)(C)C)c2)C(=O)C1 | 17.2 |
| O=C(NCCN1CCN(c2ccccc2Cl)CC1)Nc1ccccc1 | -34.1 |
| CCCc1cc(=O)oc2cc(OCC(=O)NCCCn3ccnc3)c(Cl)cc12 | -72.3 |
| CCOc1ccccc1NC(=O)N1CCC(C(=O)c2ccc(F)cc2)CC1 | -32 |
| CCOC(=O)N1CCN(Cc2nc(N)nc(Nc3ccc(Oc4ccccc4)cc3)n2)CC1 | -70.7 |
| O=C(COc1ccccc1[N+](=O)[O-])Nc1ccccc1N1CCCC1 | -29.1 |
| O=C(COC(=O)c1cc([N+](=O)[O-])ccc1Cl)NC1CCCC1 | -26.8 |
| CCOc1ccccc1NC(=O)C(Sc1nnnn1C)c1ccccc1 (centres unmarked) | -21.2 |
| Cc1ccc(NC(=O)c2cccc(N3C(=O)CCC3=O)c2)nc1 | 3.86 |
| CCc1cc2c(N3CCN(c4ccccc4)CC3)ncnc2s1 | -43.5 |
